# Data reported in PubChem BioAssay AID504834 (National Center for Advancing Translational Sciences (NCATS), 2011).
# Hit rate of the full screen: of about 320,000 compounds, about 22,000 (6.9%) were called active. Another 27% or so got no clear call; they are omitted. Calls follow the shape of the dose curve; as a rule, active = well fitted inhibition curve with a large enough effect; inconclusive = small, poorly fitted or top-dose-only effect, or another doubt; inactive = no such curve, though single readings can be large or run the other way. For the sample, actives were picked, then their nearest neighbours and some compounds at random.
# Assay: Primary qHTS for delayed death inhibitors of the malarial parasite plastid, 96 hour incubation
# Conditions: P. falciparum luciferase reporter growth; series mostly up to 28.7 µM; activity change, negative = inhibition: at the top concentration
# Procedure, shortened: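 Delayed-death screen, second-generation endpoint: infected erythrocytes, 2% hematocrit, 0.05% parasitemia final; 96 hours at 37 C, 5% CO2; luciferase detection reagent; luminescence decrease equals reduced growth.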
# % is scaled to controls: 0 for no effect and ±100 for the full control effect; potency is read from the fitted curve at half-maximal effect.
Compound,"activity change, negative = inhibition",Potency
Cc1ccc(S(=O)(=O)N2CCOCC2)cc1NC(=O)CSc1nnc(N)s1,-4.94% (inactive),
CCN(CC(=O)N1CCCC1)S(=O)(=O)c1ccc(F)cc1,-18.8% (inactive),
O=c1[nH]c(N2CCOCC2)nc2ccccc12,10.7% (inactive),
CC(CCc1ccccc1)NC(=O)c1cnc(Cl)c(Cl)c1 (stereo unspecified),-8.54% (inactive),
CCOc1ccccc1N1CCN(C(=O)c2ccc3[nH]c(C)c(C)c3c2)CC1,0% (inactive),
O=C(NC(=O)c1ccccc1)NC(=O)c1ccccc1,-27.2% (inactive),
Cc1cccc(-c2ncc(CN3CCC(CO)(CCCc4ccccc4)CC3)cn2)c1,,9.28 µM (active)
Cc1cc(N/N=C/c2ccccc2F)c2ccccc2n1,2.63% (inactive),
Clc1cccc(-c2nc(NCC3CCCO3)c3ccccc3n2)c1 (stereo unspecified),37.3% [at 5.75 µM] (inactive),
CCOc1ccc(OCC(=O)OC(C)C(=O)NC2CCCCC2C)cc1 (stereo unspecified),-9.96% (inactive),
COc1ccc(N(CC(=O)Nc2cccc3ccccc23)S(C)(=O)=O)c(OC)c1,-37.1% (inactive),
O=C(NNC(=O)C1CCCC1)c1ccc(F)cc1,9.74% (inactive),
CC(=O)c1cccc(NC(=S)N2CCN(S(C)(=O)=O)CC2)c1,47.9% (inactive),
CC(=O)NC1(c2cccc(F)c2)CCN(CC(=O)NC(C)C)CC1,,1.85 µM (active)
CCN(CC)CCCN=Cc1c(O)n(-c2ccc(C)cc2)c(=O)c2ccccc12,13.8% (inactive),
CN(CC(=O)NNC(=O)CNC(=O)c1ccccc1Cl)S(=O)(=O)c1ccc(Cl)cc1,16.9% (inactive),
C[C@H](NC(=O)[C@@H]1Cc2ccccc2CN1C(=O)OC(C)(C)C)C(=O)NC1CCCC1,-19.6% (inactive),
CN(C(=O)C1CCN(c2ncnc3c2nc2n3CCCCC2)CC1)C1CCCCC1,1.7% (inactive),
Cc1nc2ccc(S(=O)(=O)NC(C(=O)N3CCCCCC3)C(C)C)cc2s1 (stereo unspecified),-2.11% (inactive),
CS(=O)(=O)c1ccc2nc(NC(=O)c3ccc(N4CCCC4=O)cc3)sc2c1,5.19% (inactive),
Cc1ccc2[nH]c(=O)c(CC(=O)O)c(-c3ccccc3)c2c1,0.826% (inactive),
Cn1cc(C(=O)c2ccc(Cl)cc2Cl)cc1C(=O)NN,-3.08% (inactive),

Compound,"activity change, negative = inhibition",Potency
Cc1cccc(C(=O)NCc2nnc(SC(C)C(=O)Nc3nnc(C)s3)n2C)c1 (stereo unspecified),137% (inactive),
Cc1[nH]c2ccccc2c1C(=O)C(C)Sc1nnc(C2CC2)o1 (stereo unspecified),,4.15 µM (active)
CCOC(=O)C(C)Sc1nc2ccccc2c(=O)n1CC1CCCCC1 (stereo unspecified),,11.7 µM (active)
CCc1nnc(NC(=O)CSc2nnc(Cc3ccccc3)n2-c2ccc(OC)cc2)s1,39.7% (inactive),
O=c1[nH]c(N2CCN(Cc3ccc4c(c3)OCO4)CC2)nc2c1CCCC2,,7.38 µM (active)
COc1ccccc1C(CNC(=O)c1cccc(NS(=O)(=O)c2ccc(Br)cc2)c1)N(C)C (stereo unspecified),,6.57 µM (active)
COc1ccc(Nc2nc(-c3ccccc3)cs2)cc1,8.91% (inactive),
O=C(COC(=O)c1ccc(F)cc1)NCCCc1ccccc1,36.7% (inactive),
O=c1cc(CO)oc(CN2CCC(Cc3ccccc3)CC2)c1O,-8.24% (inactive),
CCCCn1c(N)c(N(CC(C)C)C(=O)CSc2ccc([N+](=O)[O-])cc2)c(=O)[nH]c1=O,8.89% (inactive),
Cc1cccc(NC(=O)c2cc(S(=O)(=O)N3CCC4(CC3)OCCO4)ccc2F)c1,23.8% (inactive),
CC(=O)NCC(=O)NC1CCCc2c1cnn2-c1ccccc1F (stereo unspecified),-6.37% (inactive),
COc1cc(SC)ccc1C(=O)NCCOc1ccccc1Cl,,0.738 µM (active)
CCOC(=O)c1ccc(NC(=O)CNC(=O)c2ccco2)cc1,254% (inactive),
COc1cccc(N2CC(C(=O)NCc3n[nH]c(=O)c4ccccc34)CC2=O)c1 (stereo unspecified),0.0788% (inactive),
COc1ccccc1/C=C/C(=O)NC1CC2CCC1C2 (stereo unspecified),9.8% (inactive),
O=S(=O)(Nc1cccc(-n2cnnn2)c1)c1cnc(Cl)c(Cl)c1,30.6% (inactive),
C/C(=N\NC(=O)c1ccccc1F)c1ccccn1,-24.9% (inactive),
CC(Cc1cccs1)NCc1ccc(Cl)cc1 (stereo unspecified),54.2% (inactive),
Cc1nn(C(C)(C)C)c(OC(=O)CC(C)C)c1S(=O)(=O)c1ccccc1,,9.28 µM (active)
CC(C(=O)N(C)CC(=O)Nc1ccccc1C(F)(F)F)N1C(=O)c2ccccc2C1=O (stereo unspecified),-12.6% (inactive),
Cc1nc(C)c(-c2nnc(-c3cccc(S(=O)(=O)N(C)C)c3)o2)cc1C(=O)NN,11.1% (inactive),

Compound,"activity change, negative = inhibition",Potency
COc1ccccc1NC(=O)CSc1nnc(C)n1CC1CCCO1 (stereo unspecified),0.0774% (inactive),
CCOc1ccc(S(=O)(=O)N2CCN=C2Cc2ccccc2)cc1C,22.5% (inactive),
COc1ccc(-c2[nH]nc3c2C(c2ccncc2)C(C#N)=C(N)O3)cc1 (stereo unspecified),,4.65 µM (active)
COCCN(CCOC)c1nc(N)c2c(N)nc3c(c2c1C#N)CC(=O)N3Cc1ccc(Cl)cc1,,2.62 µM (active)
COc1ccccc1CCC(=O)NNC(=O)c1ccncc1,-3.56% (inactive),
O=C(N1CCOCC1)N(Cc1ccccc1)c1ccccn1,2.7% (inactive),
COc1ccc(NCCc2ccccn2)cc1,30.7% (inactive),
Cc1ccccc1OCC(=O)Nc1nc(C)c(C(=O)N(C)C)s1,14.9% (inactive),
Cc1ccc(CCNC(=O)c2ccc3nc4ccccc4c(=O)n3c2)cc1,29.7% (inactive),
CC(=O)O[C@H]1c2ccccc2-c2ccccc2[C@@H]1OC(C)=O,-23.2% (inactive),
Cc1nn(-c2ccccc2)c(C)c1NC(=O)COC(=O)c1cc(Cl)ccc1O,13.2% (inactive),
COc1cccc(/C=N/Nc2ccc(Cl)nn2)c1,19.8% (inactive),
Cc1ccc2[nH]c3c(=O)n(CC(=O)NCCc4ccc(Cl)cc4)ncc3c2c1,,13.1 µM (active)
CC(=O)C[C@@H](O)CC(=O)[C@H]1OC(=O)CCCCCCc2ccccc21,33.7% (inactive),
O=C1/C(=C/c2cccs2)SC(=S)N1C1CCS(=O)(=O)C1 (stereo unspecified),-41.9% (inactive),
O=C(COC(=O)c1ccc[nH]c1=O)Nc1ccc2c(c1)OC(F)(F)O2,6.84% (inactive),
CC(C)C[C@H](NC(=O)Nc1cccc(C(F)(F)F)c1)C(=O)O,-1.23% (inactive),
CCN1C(=O)[C@H]2[C@@H](c3ccc(-c4ccc(F)cc4)cc3)N[C@@](Cc3ccccc3)(C(=O)OC)[C@H]2C1=O,,5.86 µM (active)
COC(=O)c1ccc(N2CCOCC2)c(NC(=O)c2ccc(Br)o2)c1,33.6% (inactive),
COc1ccc(C(=O)NNC(=S)NC(=O)c2ccccc2)cc1,,6.57 µM (active)
COc1ccc(-c2cc(=O)oc3cc(OC(C)C(=O)Nc4ccc(CN5CCOCC5)cc4)ccc23)cc1 (stereo unspecified),,9.28 µM (active)
O=C(NC(=S)Nc1ccc(Cl)c(C(=O)O)c1)c1cncc(Br)c1,11.9% (inactive),
